NTMT1 inhibitor – inhibitors of human N-terminal methyltransferase NTMT1; Potency, µM (titrated, usually from 114 µM), actives largely listed as inhibitors; NTMT1 MTase-Glo SAH luminescence, purified enzyme; AID 1645870; Q9BV86; actives 2.5% (n = 59,000); also: nearly all actives have a fitted effect of over 65% in size
B2AR arrestin ag – ADRB2 beta-arrestin recruitment. P07550. HTLA Tango cells, beta-arrestin recruitment, luciferase luminescence, 18 h. Potency, µM (top dose mostly 46.1 µM), most hits filed as activators. 44,000 tested, under 10 active
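Luminescence read-out: arrestin recruitment to recombinant beta2-AR releases tTA, inducing luciferase. Cells exposed 18 hr at 37 degrees C to up to 46 microM compound; %Activity from corrected signal, concentration-response curves classified by r2, magnitude and efficacy.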
GALK inhibitor – inhibitors of human galactokinase (GALK); P51570; recombinant GALK, Kinase-Glo ATP luminescence, 1 h; Potency, µM (series often up to 57.5 µM), hits mostly inhibitors; 44,000 tested, under 10 active; AID 1347072
Target sequence (P51570 whole entry, looked up): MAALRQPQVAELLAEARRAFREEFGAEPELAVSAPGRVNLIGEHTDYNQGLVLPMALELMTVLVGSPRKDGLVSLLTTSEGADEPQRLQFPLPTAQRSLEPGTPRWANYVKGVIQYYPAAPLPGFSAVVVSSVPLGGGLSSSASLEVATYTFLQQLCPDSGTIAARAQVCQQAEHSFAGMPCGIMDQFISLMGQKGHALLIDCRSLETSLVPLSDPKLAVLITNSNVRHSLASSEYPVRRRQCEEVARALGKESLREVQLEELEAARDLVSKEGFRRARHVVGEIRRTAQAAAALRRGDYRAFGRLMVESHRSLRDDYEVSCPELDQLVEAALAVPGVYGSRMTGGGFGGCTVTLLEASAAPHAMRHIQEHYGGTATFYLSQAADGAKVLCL
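Reactions with and without enzyme served as controls. GALK at 5 nM phosphorylates 100 uM galactose using 35 uM ATP (HEPES pH 8.0, Mg2+) for 1 h at RT, with luminescence read 10 min after adding Kinase-Glo Plus.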
HTT promoter inh – HTT promoter inhibition; HEK293 HTT promoter firefly luciferase reporter, 24 h; Potency, µM (top dose mostly 57.5 µM), usual class: inhibitors; actives 0.93% (n = 48,000); AID 1508623; also: nearly all actives have a fitted effect of over 50% in size
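Quantitative HTS used concentration series of up to 57.5 uM final on HEK293 luciferase reporter cells, 24 h at 37 degrees C. Readout was Dual-Glo firefly luminescence.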
HTT-AS act – activators of huntingtin-antisense promoter activity; actives 0.24% (n = 48,000); Potency, µM (titrated, usually from 57.5 µM), hits mostly activators; HEK293 HTT-AS promoter firefly luciferase reporter, 24 h; response scale: percent change from vehicle, -100% = no light; also: nearly all actives have a fitted effect of over 55% in size
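Firefly luciferase readout (Dual-Glo, 10 min RT) after 24 h, 37 °C compound exposure (final up to 57.5 uM) of HEK293 reporter cells cultured 24 h beforehand; PTC124 at 50 uM final as control inhibitor; activity scaled vehicle 0%, zero RLU -100%.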
PTAP-TSG101 blk – inhibitors of HIV-1 PTAP binding to human TSG101, validation | 44,000 tested, under 10 active | Potency, µM (titrated, usually from 115 µM), usual class: inhibitors | Q99816 | AID 1347069 | Fluorescence polarization, FITC-PTAP peptide/Tsg101, 20 min
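Steps: Tsg101 binding domain (10 uM final) in HEPES pH 7.5/NaCl/Tween 20/EDTA/TCEP; add compound; add FITC-PTAP peptide (50 nM final); incubate 20 min r.t.; read polarization.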
A number is an active result; - = inactive; ? = inconclusive; . = not tested or not shown; ! = repeats disagree. Only a selection was taken, and hits are over-represented in it overall. Calls follow the shape of the dose curve; as a rule, active = well fitted curve in the direction sought with a large enough effect; inconclusive = small, poorly fitted or top-dose-only effect, or another doubt; inactive = no such curve, though single readings can be large; an effect the other way counts as inactive or inconclusive.

SMILES | NTMT1 inhibitor | B2AR arrestin ag | GALK inhibitor | HTT promoter inh | HTT-AS act | PTAP-TSG101 blk
COc1cc2c(Nc3ccc(NC(=O)c4ccccc4)cc3)ncnc2cc1OCCCN1CCOCC1 | - | . | . | - | - | .
COc1cccc(NC(=O)CN(CCc2ccccc2)S(=O)(=O)c2ccc(Cl)cc2)c1 | 2.5µM | - | - | - | - | -
COc1cc2ncnc(Nc3cccc(O)c3)c2cc1OC | - | . | . | . | . | .
COc1cc2nc(-c3cc(F)ccc3O)nc(N[C@@H]3CNC[C@H]3C(C)(C)O)c2cc1OC | 28µM | . | . | . | . | .
CC/C(C)=C/C(=O)OC1C(OC2(C)CCC3C(C4C(C)CCC42)C3(C)C)OC(C)C(O)C1O (stereo not given) | - | . | . | . | . | .
Cc1cc2ncc(-c3ccccc3)nc2cc1C | 45µM | . | . | . | . | .
Fc1cc(Nc2nc(-c3ccncc3)nc3ccccc23)ccc1-c1cccc(C(F)(F)F)c1 | - | . | . | . | . | .
CC1CCCN(C(=O)c2cc3ccc4cccnc4c3[nH]2)C1 (stereo not given) | ? | - | - | ? | - | -
C#CC1(O)CC[C@H]2[C@@H]3CCC4=CCCC[C@@H]4[C@H]3CC[C@@]21C (stereo not given in full) | - | . | . | - | - | .
Cc1cccc(CN2CCN(C(c3ccccc3)c3ccc(Cl)cc3)CC2)c1 (stereo not given) | 32µM! | . | . | - | - | .
O=C(Nc1ccc(Cl)nc1)Nc1nnc(-c2ccncc2)s1 | - | . | . | . | . | .
NS(=O)(=O)c1ccc(Cc2c(-c3cccc(-c4ccccc4)c3)nn(-c3nc(C(=O)O)cs3)c2C2CC2)cc1 | 25µM | . | . | . | . | .
Cc1[nH]c2ccc(C(=O)NCCc3ccccc3Cl)cc2c1C | 89.1µM | - | - | - | ? | -
CC(C)(C)c1ccc(C(=O)Nc2ccc3nc(SCC(=O)N4CCCC4)sc3c2)cc1 | - | - | - | 14.1µM | - | -
Nc1ccc(O)c(C(=O)O)c1 | 40µM | . | . | - | - | .
Cc1c(C(=O)O)oc2c1-c1nn(Cc3ccc(Cl)cc3)cc1CC2 | 50µM | - | - | ? | - | -
c1ccc2c(-c3cnn4cc(-c5ccc(OCCN6CCOCC6)cc5)cnc34)ccnc2c1 | - | . | . | . | . | .
CSc1cccc(NC(=O)C2CCN(S(=O)(=O)c3ccc4[nH]c5c(c4c3)CCCCC5)CC2)c1 | - | - | - | ? | - | -
Cc1ccc2oc(-c3ccc(Cl)cc3)c(O)c(=O)c2c1 | - | - | - | - | 2.5µM | -
Cc1noc(C)c1S(=O)(=O)N1CCC(C(=O)N2CCN(c3cccc(C(F)(F)F)c3)CC2)CC1 | - | - | - | ? | - | -
COc1cc(O)c(C(CC(=O)N2CCC(c3ccccc3)CC2)c2ccc(OC)c(OC)c2)c(OC)c1 (stereo not given) | - | . | . | . | . | .
COc1ccc(N2CCN(C(=O)Nc3cccc(C(F)(F)F)c3)CC2)cc1 | ? | - | - | ? | - | -
CC(C)c1ccccc1-c1ncc(F)c(NC(C)(C)c2ccc(-c3cccnc3)cc2)n1 | - | . | . | . | . | .
O=C(NO)c1cnc(N2C[C@H]3C[C@@H]2CN3c2cc(C(F)(F)F)ccn2)nc1 | - | . | . | . | . | .
CCN(CC)CCOCCOC(=O)C1(c2ccccc2)CCCC1 | 10µM | . | . | - | - | .
SMILES | NTMT1 inhibitor | B2AR arrestin ag | GALK inhibitor | HTT promoter inh | HTT-AS act | PTAP-TSG101 blk
COc1cc2nc(N3CCCCC3)nc(NC3CCN(Cc4ccccc4)CC3)c2cc1OC | 45µM | . | . | . | . | .
Cc1ccc(N2C(=O)N(Cc3cccc(Cl)c3)c3ccccc3S2(=O)=O)cc1 | - | - | - | ? | - | -
Cc1[nH]cnc1CN1CCN(C(=O)N[C@@H](CC(C)C)C(=O)O)[C@@H](Cc2ccccc2)C1=O | - | . | . | . | . | .
Cc1cnc(-c2ccccc2C(C)C)nc1NCc1ccc(-c2ccc(F)nc2)cc1 | - | . | . | . | . | .
O=C(C1CCC(CNS(=O)(=O)c2ccc(Br)s2)CC1)N1CCN(c2ccccc2)CC1 (stereo not given) | - | - | - | - | - | -
COc1cccc2cc(-c3nnc(Nc4c(F)cccc4F)s3)c(=O)oc12 | - | - | - | - | 1µM | -

Screens from PubChem BioAssay.
